Source: PubChem
The list is not random: actives were taken first. Their share in the collection is about 4.6%.
TIM10 inh – TIM10 yeast growth inhibition; inhibition, % at 10 µM; S. cerevisiae TIM10 strain growth, BacTiter-Glo luminescence, 24 h; 1.4% of 330,000 active; AID 463195;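 active = inhibition of 40% or more at the single tested concentration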;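 also: wild-type TIM10 isogenic control strain grown at permissive 25 °C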
tim23-1 inh – growth inhibitors of tim23-1 mutant yeast | inhibition, % at 20 µM | AID 463212 | 1.3% of 330,000 active | S. cerevisiae tim23-1 growth, BacTiter-Glo luminescence, 24 h;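 active = growth inhibition of the mutant yeast at or above 50%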;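 also: temperature-sensitive mutant grown at 25 °C; plate controls were DMSO-treated mutant yeast for no effect and medium wells lacking yeast for full effect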
NALP3 yeast inh – blocks the NALP3 inflammasome reconstituted in yeast; Yeast reconstituted NLRP3/ASC/caspase-1, beta-gal luminescence, 24 h; inhibition, % at 10 µM; 0.39% of 330,000 active; AID 2825;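 active = inhibition of 50% or more; inactive = inhibition below 50%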;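 also: plate controls were induced DMSO wells for no effect and uninduced yeast grown without galactose for full effect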
tim10-1 inh – inhibits growth of tim10-1 mutant yeast. S. cerevisiae tim10-1 ts strain growth, BacTiter-Glo, 24 h. inhibition, % at 20 µM. 2.2% of 330,000 active. AID 463190;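 active = inhibition of at least 40%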;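 also: mutant grown at 25 °C; 0% = DMSO wells with yeast and 100% = wells holding no yeast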
SKKanGAS inh – SKKanGAS growth inhibition. inhibition, % at 7.5 µM. S. pyogenes SKKanGAS, kanamycin growth, BacTiter-Glo, 6 h. 1.3% of 300,000 active;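 active = mean replicate score, as percent of positive control median, at least 50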;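 also: strain carries kanamycin resistance gene driven by streptokinase promoter and grows in 40 µg/ml kanamycin; loss of luminescence reflects streptokinase promoter inhibition or plain growth inhibition; 0% = median of DMSO wells and 100% = positive control at its reference dose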
TIM10 conf – TIM10 yeast growth inhibition, confirmed | AID 463215 | 63% of 4,600 active | shares compounds with TIM10 inh | S. cerevisiae tim10 strain growth, BacTiter-Glo luminescence, 24 h | inhibition, % at 10 µM;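 active = inhibition of yeast growth at or above a set limit in either of two replicates at 10 µM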;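 also: this counterscreen used the strain with wild-type TIM10; 0% = yeast with DMSO and 100% = medium wells lacking yeast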
Active calls of the source: *; x = not tested or not shown.

SMILES	TIM10 inh	tim23-1 inh	NALP3 yeast inh	tim10-1 inh	SKKanGAS inh	TIM10 conf
CCCc1cc(=O)oc2c(C)c(OCC(=O)Nc3cccnc3)ccc12	-15	-6	24	5	-1	x
C[C@H](CO)N1C[C@H](C)[C@@H](CN(C)C(=O)Nc2ccc(C(F)(F)F)cc2)Oc2ccc(NS(=O)(=O)c3cn(C)cn3)cc2C1=O	2	-8	1	-1	x	x
Cc1cc(C)c(NC(=O)C2CCCN2CCOC(=O)c2cccc([N+](=O)[O-])c2)c(C)c1 (centres undefined)	41*	39	3	36	-12	17
O=C(COc1ccc(Cl)cc1Cl)NNC(=S)Nc1ccc(F)cc1	45*	41	-16	38	3	38*
O=C(Cc1ccccc1F)Nc1nc(-c2cccs2)cs1	47*	28	5	16	25	-2
Cc1cccc(C(=O)OCC(=O)NCCCc2ccccc2)c1O	-1	7	12	-9	0	x
Cc1ccc(NC(=O)c2noc(C(C)C)c2[N+](=O)[O-])cc1	28	34	7	27	9	x
COc1ccc(NC(=O)C(Cl)=C(Cl)Cl)cn1	-17	-21	4	-37	2	x
O=c1[nH]cnc2ncc(-c3ccc(O)cc3)nc12	41*	16	14	4	-1	-10
Cc1cc(=O)[nH]c2cc(O)ccc12	13	-7	8	-11	-6	x
O=C(CN1CCN(S(=O)(=O)c2ccc(Br)s2)CC1)N1CCCCC1	-2	27	13	28	x	x
COc1ccc(CC(=O)NCC2CCCN(Cc3ccc(OC(F)(F)F)cc3)C2)cc1 (centres undefined)	98*	8	33	-3	-3	11
CCc1ccc(N2C(=O)C(Cl)=C(Nc3ccc(C(=O)N4CCCC4)cc3)C2=O)cc1	50*	34	25	30	x	42*
COc1cccc(CNCc2ccc(OC)cc2OC)c1	1	-10	15	-3	-1	x
O=C(CN1CCN(CC(=O)Nc2cccc(F)c2)CC1)NCC1(N2CCOCC2)CCCCC1	9	-11	1	-11	x	x
CC12CCC(c3nnc(SCC(=O)Nc4cccc5ccccc45)nc31)C2(C)C (centres undefined)	46*	38	-1	36	3	24
CC(C)N(Cc1ccccc1)C(=O)COC(=O)c1cnc(Cl)c(Cl)c1	13	42	1	24	x	x
CN1CCN(c2ncnc3c2c(-c2ccccc2)cn3-c2ccc(F)cc2)CC1	15	11	12	18	-10	x
CSc1nc2ccc(NS(=O)(=O)c3ccccc3F)cc2s1	24	35	17	22	3	x
CNc1nc(N)c([N+](=O)[O-])c(Nc2ccccc2OC)n1	44*	33	31	27	7	52*
O=C(NC1CCCCCC1)c1cc(S(=O)(=O)N2CCOCC2)ccc1N1CCCCC1	44*	24	7	23	0	31
O=C(c1ccco1)N1CCN=C1SCc1cccc(F)c1	96*	20	7	-10	-4	-3
Cc1cccc(OCCCN2CCCCCC2)c1	3	-31	13	2	-2	x
CCN(C[C@H]1N[C@@](Cc2ccccc2)(C(=O)OC)[C@H]2C(=O)N(C)C(=O)[C@@H]12)C(C)=O	3	8	6	12	x	x
CC(=O)Nc1ccc(S(=O)(=O)N2CCCCC2c2cccnc2)cc1 (centres undefined)	-6	-4	0	11	-8	x
SMILES	TIM10 inh	tim23-1 inh	NALP3 yeast inh	tim10-1 inh	SKKanGAS inh	TIM10 conf
COc1cccc(-c2nc(NCC3CCCO3)c3ccccc3n2)c1O (centres undefined)	3	5	28	16	9	x
Cc1ccc(C)c(-c2cc(C(=O)Nc3nccs3)c3ccccc3n2)c1	47*	45	-18	39	20	42*
C=CCOC1=CS(=O)(=O)N(Cc2ccc(Br)cc2)c2ccc(Br)cc21	-11	34	x	3	x	x
O=c1cc(-c2ccccc2)n(S(=O)(=O)c2ccccc2)o1	40	31	20	36	1	x
O=C(NCC(=O)N1CCN(C(=O)c2ccccc2)CC1)c1ccc(Cl)cc1Cl	-12	3	11	-4	x	x
S=C(NCc1ccco1)Nc1ccc(Cl)c(Cl)c1	46*	45	29	34	12	14
CC(C)N(C(=S)Nc1cc(S(=O)(=O)N2CCOCC2)ccc1Cl)c1ccccc1	9	3	21	-3	-8	x
Cc1csc(C(=O)NN)c1N(C)C	19	21	3	6	-1	x
